Results reported in PubChem BioAssay AID504332 (National Center for Advancing Translational Sciences (NCATS), 2011).
The whole screen tested about 350,000 compounds, of which about 31,000 (8.9%) were called active. Roughly 15% stayed inconclusive and do not appear here. The call rests on the fitted dose curve; in most records, active means well fitted inhibition curve with a large enough effect; inconclusive means small, poorly fitted or top-dose-only effect; inactive means no such curve, though single readings can be large or run the other way. The entries come from a sample that favours actives as a whole.
Further: nearly all actives have a fitted effect of over 75% in size.
On the % scale 0 is the no-effect control and ±100 the full control effect; potency means the concentration at half of the fitted maximal effect.

These molecules were tested against Histone-lysine N-methyltransferase EHMT2 (Homo sapiens) (UniProt Q96KQ7) (assay: qHTS Assay for Inhibitors of Histone Lysine Methyltransferase G9a). Conditions: G9a H3K9 monomethylation, AlphaScreen, 2 h; series mostly up to 59 µM; activity, negative = inhibition: at the top concentration.
Histone-lysine N-methyltransferase EHMT2 (Homo sapiens), sequence (Q96KQ7 913-1193 limits assumed): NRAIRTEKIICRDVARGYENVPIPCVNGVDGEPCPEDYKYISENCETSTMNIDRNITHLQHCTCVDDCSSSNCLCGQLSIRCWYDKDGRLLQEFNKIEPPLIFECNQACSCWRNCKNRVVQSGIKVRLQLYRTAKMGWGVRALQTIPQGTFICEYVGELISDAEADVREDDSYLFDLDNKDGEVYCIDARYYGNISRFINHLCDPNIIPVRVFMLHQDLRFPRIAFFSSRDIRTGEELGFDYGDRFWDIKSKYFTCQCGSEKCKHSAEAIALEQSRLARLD
Excerpt: Methylated lysines, on the N-terminal tails of histone proteins serve as epigenetic markers to recruit factors that can then modify local chromatin structure to lead to functional consequences. G9a and other members of the SUV39 family of the SET domain-containing superfamily of histone lysine methyltransferases (HMT) have been identified to specifically methylate Lys9 of histone H3 (H3K9). G9a catalyzes the mono- and di-methylation of H3K9 in mammalian euchromatic regions, where the resulting H3K9me2 is indicative of transcriptional repression. […] The inhibition of G9a will result in transcriptional activation and work synergistically with DNA methyltransferase and histone deacetylase inhibitors, to kill cancer cells. This qHTS assay for identification of G9a inhibitors is a chemiluminescence based AlphaScreen (PerkinElmer). Methylation of biotinylated-histone peptide is measured through specific antibody-based detection, in conjunction with streptavidin-coated donor and anti-IgG antibody-coated acceptor beads. The method is particularly well suited for detection of inhibitors acting by the desired histone peptide competitive mechanism and is applicable to testing other HMTs. Although AlphaScreen has significant advantages with its utility in a variety of epigenetic target assays, the primary screening data provided in this deposition should be used with caution due to the prevalence of screening artifacts. An AlphaScreen counterscreen is highly recommended to be run against any putative actives to eliminate non specific artifacts. Alternatively, one can use other AlphaScreen assays in PubChem to filter out promiscuous hits. Quinn et al. A chemiluminescence-based method for identification of histone lysine methyltransferase inhibitors. Mol Biosyst 6(5): 782-8. 2010. PMID: 20567762 [2] Baell,Holloway. New substructure filters for removal of pan assay interference compounds (PAINS) from screening libraries and for their exclusion in bioassays. J Med Chem. 53(7):2719-40. 2010. PMID: 20131845 NIH Molecular Libraries Probe Production Network [MLPCN] NIH Chemical Genomics Center [NCGC] Structural Genomics Consortium (SGC) NIH Grant: 5U54 MH084681-02
To each well of a 1,536w plate, 2ul of HMT enzyme (final 20nM) were added, using a nanoliter dispenser. The G9a- and GLP-inhibitor BIX-01294 (CID: 25150857) are used as an intraplate control, with a 16-point titration in duplicate. A Kalypsys pin-tool transferred 23nl of library compound solution in DMSO to each well. Following a 15 min incubation of enzyme with compounds at room temperature, 1ul mixture of b-H3K9 peptide substrate (final 500nM) and SAM cofactor (final 20uM) were added. Reactions were allowed to proceed at room temperature for 2 hours. Methylated b-H3K9 peptide product was detected with 0.5 ug/mL rabbit polyclonal anti-monomethyl histone H3K9 antibody (Abcam Inc., Cambridge, MA) and 20 ug/mL each streptavidin-coated donor and anti-rabbit IgG acceptor AlphaScreen beads. Antibody and beads were added in a 1ul dispense, for a final volume of 4ul, and plates were incubated, protected from the light, for 10 min at room temperature. Microplates were then read on an EnVision multilabel plate reader using the 1,536 plate HTS AlphaScreen aperture (excitation time 80 ms, measurement time 240 ms).
CCN1C(=O)[C@@H]2[C@@H](c3ccc(-c4ccccc4)cc3)N3CCCC[C@@]3(C(=O)OC)[C@@H]2C1=O was tested, and the “activity, negative = inhibition” value was -6.56% [at 2.33 µM] (inactive).
CCOC(=O)C1=C(C)Nc2sc(C(=O)c3ccc(Br)cc3)c(N)c2C1c1ccc(C(=O)OC)cc1 (stereo not drawn) was tested, and the “activity, negative = inhibition” value was 0.599% [at 12.7 µM] (inactive).
With CC1=C(C(=O)Nc2ccccc2Cl)C(c2cccs2)n2ncnc2N1 (stereo not drawn) the “activity, negative = inhibition” value was 0.0916% (inactive).
Cc1cc(C)c(SCCc2ccncc2)c(C)c1 was tested, and the activity, negative = inhibition was 58.4% [at 102 µM] (inactive).
In the case of COc1ccc(-c2nc3ccccc3s2)cc1NC(=O)COc1ccccc1C, the “activity, negative = inhibition” value is reported as 6.94% (inactive).
For Cc1ccc(CN2CCC(CNC(=O)c3cnn(-c4ccc(C)cc4)c3C3CCN(C(=O)OC(C)(C)C)CC3)CC2)cc1, the “activity, negative = inhibition” value was -16.3% (inactive).
COc1ccc(N2CCN(c3ccc([N+](=O)[O-])cc3Cl)CC2)cc1 was tested, and the Potency was 7.94 µM (active).
In the case of CN(CC(=O)Nc1ccc(OC(F)(F)F)cc1)C(=O)C1CCC1, the “activity, negative = inhibition” value is reported as -37% [at 12.7 µM] (inactive).
In the case of CCC(CC)C(=O)N1CCc2cc(OC)c(OC)cc2C1COc1ccc(F)cc1 (stereo not drawn), the “activity, negative = inhibition” value is reported as 10.1% (inactive).
CCOc1ccc2nc(N3CCCC(C(=O)Nc4cc(C)ccc4C)C3)sc2c1 (stereo not drawn) was tested, and the “activity, negative = inhibition” value was -27.6% (inactive).
COC(=O)c1ccccc1NS(=O)(=O)c1ccc2c(c1)CCCN2C(C)=O was tested, and the “activity, negative = inhibition” value was -5.09% (inactive).
O=C(CN1CCN(S(=O)(=O)c2ccc(F)cc2)CC1)Nc1ccccc1F was tested, and the “activity, negative = inhibition” value was -3.04% [at 102 µM] (inactive).
With O=C(Oc1ccc(F)cc1)N1CCOCC1 the “activity, negative = inhibition” value was 21.7% (inactive).
COC(=O)[C@]1(C)N[C@H](c2ccc(-c3ccc(Cl)c(Cl)c3)cc2)[C@@H]2C(=O)N(C)C(=O)[C@@H]21 was tested, and the “activity, negative = inhibition” value was 12.5% [at 2.33 µM] (inactive).
For CC(NS(=O)(=O)c1ccc(Cl)cc1)C(=O)Nc1ccc2c(c1)OCCO2 (stereo not drawn), the “activity, negative = inhibition” value was 15.8% [at 102 µM] (inactive).
With CCOC(=O)c1ccc(NC(=O)CCS(=O)(=O)c2ccc3c(c2)oc(=O)n3C)cc1 the “activity, negative = inhibition” value was -6.14% (inactive).
In the case of COc1ccc(C2=NN(C(=O)CSc3nc(=O)n4ccc(C)cc4n3)C(c3ccc(C)cc3)C2)cc1 (stereo not drawn), the “activity, negative = inhibition” value is reported as 4.89% [at 2.33 µM] (inactive).
O=C(c1cc(C(=O)N2CCN(c3ccc(F)cc3)CC2)cc([N+](=O)[O-])c1)N1CCN(c2ccc(F)cc2)CC1 was tested, and the activity, negative = inhibition was 1.74% [at 0.501 µM] (inactive).
With COc1cc2c(C(=O)N(C)c3cc(Cl)ccc3OC)cn(C)c(=O)c2cc1OC the “activity, negative = inhibition” value was 23.4% [at 102 µM] (inactive).
With CC(=O)c1cccc(NC(=S)N2CCCC2)c1 the activity, negative = inhibition was 9.21% [at 102 µM] (inactive).
With c1ccc(COc2nsnc2N2CCOCC2)cc1 the Potency was 14.1 µM (active).
For CCOc1cc(N2CCOCC2)c(OCC)cc1NC(=O)c1cc(C)nc2ccccc12, the “activity, negative = inhibition” value was -23.5% [at 102 µM] (inactive).
With NC(=O)C1CCN(C(=O)c2cccc(NC(=O)c3nsc4ccccc34)c2)CC1 the “activity, negative = inhibition” value was 1.5% (inactive).
With CCCCc1ccc(NC(=S)NCCCN2CCOCC2)cc1 the “activity, negative = inhibition” value was 31.4% [at 12.7 µM] (inactive).
With CCc1nn(CC(=O)N2CCN(c3ccc(Cl)cc3)CC2)c(=O)c2cc3occc3n12 the “activity, negative = inhibition” value was -0.323% (inactive).
With CCCCN(CC)C(=O)c1c[nH]c2ccc(S(=O)(=O)Nc3cccc(OC)c3)cc2c1=O the “activity, negative = inhibition” value was -23.6% (inactive).
With N/C(=N\OS(=O)(=O)c1cccc([N+](=O)[O-])c1)c1ccncc1 the Potency was 10 µM (active).
With COc1ccccc1C(=O)NCCC(=O)NC(C)CCc1ccccc1 (stereo not drawn) the “activity, negative = inhibition” value was 3.84% [at 0.501 µM] (inactive).
In the case of C=CCn1c(-c2ccc3[nH]c(C)c(C)c3c2)n[nH]c1=S, the Potency is reported as 1 µM (active).
CCN(CCCNC(=O)CSc1cc(=O)n(C)c2cc(Cl)ccc12)c1cccc(C)c1 was tested, and the Potency was 17.8 µM (active).
With C/C=C/c1ccc(OCCCCN2CCC(C)CC2)c(OC)c1 the “activity, negative = inhibition” value was -45.5% [at 102 µM] (inactive).
For O=C(CC1CCCCC1)NCc1ccccc1, the “activity, negative = inhibition” value was 20.6% [at 102 µM] (inactive).
For CCCNC(=O)c1ccc2c(c1)ncn2-c1ccc(C)cc1C, the “activity, negative = inhibition” value was -1.33% (inactive).
O=C(c1cccc([N+](=O)[O-])c1)N1CCN(Cc2ccccc2)CC1 was tested, and the “activity, negative = inhibition” value was 16.3% [at 102 µM] (inactive).
With COc1ccccc1-n1c(=S)[nH]c2c(sc(=S)n2-c2ccc(C)cc2C)c1=O the Potency was 7.94 µM (active).
In the case of CCOc1ccc(C(C)=O)cc1COC(=O)CN1C(=O)NC2(CCCC2)C1=O, the Potency is reported as 56.2 µM (active).
In the case of Cc1ccc2nc(COc3ccc(NC(=O)COc4ccccc4F)cc3)cc(=O)n2c1, the “activity, negative = inhibition” value is reported as -2.61% (inactive).
In the case of Cn1c(C(=O)N2CCC(C(=O)N3CCN(c4ccccc4)CC3)CC2)cc2sccc21, the “activity, negative = inhibition” value is reported as -33.7% (inactive).
In the case of CN(C)c1ccc(C2Nc3ccccc3C(=O)N2NS(=O)(=O)c2ccccc2)cc1 (stereo not drawn), the Potency is reported as 39.8 µM (active).
In the case of Cc1nn(-c2ccccc2)c(Cl)c1C(=O)Nc1ccccc1, the activity, negative = inhibition is reported as 50.1% [at 12.7 µM] (inactive).
CCc1ccc(S(=O)(=O)n2ccnc2)cc1 was tested, and the “activity, negative = inhibition” value was 1.45% (inactive).
In the case of O=C(Cn1c(=O)n(Cc2ccccc2)c(=O)c2sc3ccccc3c21)Nc1ccccc1F, the “activity, negative = inhibition” value is reported as 7.47% (inactive).
COc1cccc(NC(=O)C2C(c3ccccc3)C2(Cl)Cl)c1 (stereo not drawn) was tested, and the “activity, negative = inhibition” value was 0.796% [at 0.501 µM] (inactive).
With N#CC1=C(N)N(c2ccc(F)cc2)C(=O)C1 the Potency was 39.8 µM (active).
In the case of O=C(NNC(=O)c1ccc(-n2cncn2)c([N+](=O)[O-])c1)c1ccccc1, the activity, negative = inhibition is reported as 14.9% [at 12.7 µM] (inactive).
In the case of CC1=C(C(=O)Nc2ccccc2)C(c2ccc(C)cc2)n2nc(SCc3ccccc3C)nc2N1 (stereo not drawn), the “activity, negative = inhibition” value is reported as 9.21% (inactive).
With COc1cccc(/C=N/Nc2ccc(Cl)nn2)c1 the “activity, negative = inhibition” value was -1.09% [at 102 µM] (inactive).
In the case of NC(=O)C[C@@H]1NC(=O)CNC(=O)c2cc([N+](=O)[O-])cc(I)c2NCCC(C(N)=O)NC1=O (stereo partly drawn), the Potency is reported as 11.2 µM (active).
